Test results as given in article PMC11062922 (Nature Chemical Biology, 2023).
Like-named read-outs stand apart in the source and are kept apart here.

How the values were obtained:
Design in all cases: species or system human, MV4-11 + K-562 + COLO205 + SK-N-BE2 + OVCAR-8
COX5A = conditions: read-out: apparent Kd; compound concentrations: 100 nM and 1000 nM (sheet 'Samples'), CATDS: 4.9189359622159999E-2; n = 1
DCTPP1 = conditions: read-out: apparent Kd; compound concentrations: 100 nM and 1000 nM (sheet 'Samples'), CATDS: 4.6014352292288702E-2; n = 1
DJA1 = system: T1, DJA1; conditions: read-out: apparent Kd; compound concentrations: 100 nM and 1000 nM (sheet 'Samples'), CATDS: 4.4193252056285201E-2; n = 1
T1 construct: gene DNAJA1

GSK3A = conditions: read-out: apparent Kd; compound concentrations: 100 nM and 1000 nM (sheet 'Samples'), CATDS: 0.122036106459496; n = 1
GSK3B = conditions: read-out: apparent Kd; compound concentrations: 100 nM and 1000 nM (sheet 'Samples'), CATDS: 7.9816759037496299E-2; n = 1
ICK = conditions: read-out: apparent Kd; compound concentrations: 100 nM and 1000 nM (sheet 'Samples'), CATDS: 5.6669342720563003E-2; n = 1
IRAK4 = conditions: read-out: apparent Kd; compound concentrations: 100 nM and 1000 nM (sheet 'Samples'), CATDS: 4.1120656288718103E-2; n = 1
NQO2 = conditions: read-out: apparent Kd; compound concentrations: 100 nM and 1000 nM (sheet 'Samples'), CATDS: 4.4133222473916003E-2; n = 1
PDXK = conditions: read-out: apparent Kd; compound concentrations: 100 nM and 1000 nM (sheet 'Samples'), CATDS: 4.47093082107951E-2; n = 1
PKM = conditions: read-out: apparent Kd; compound concentrations: 100 nM and 1000 nM (sheet 'Samples'), CATDS: 4.24178727539107E-2; n = 1
PRKCA = conditions: read-out: apparent Kd; compound concentrations: 100 nM and 1000 nM (sheet 'Samples'), CATDS: 0.16671093509257301; n = 1
PRKCB = conditions: read-out: apparent Kd; compound concentrations: 100 nM and 1000 nM (sheet 'Samples'), CATDS: 0.103401892254312; n = 1
PRKCD = conditions: read-out: apparent Kd; compound concentrations: 100 nM and 1000 nM (sheet 'Samples'), CATDS: 0.14677324190073199; n = 1
PRKCQ = conditions: read-out: apparent Kd; compound concentrations: 100 nM and 1000 nM (sheet 'Samples'), CATDS: 5.3878720766830299E-2; n = 1
RPS6KA3 = conditions: read-out: apparent Kd; compound concentrations: 100 nM and 1000 nM (sheet 'Samples'), CATDS: 4.20026996356445E-2; n = 1
RPS6KA6 = conditions: read-out: apparent Kd; compound concentrations: 100 nM and 1000 nM (sheet 'Samples'), CATDS: 0.184421750918566; n = 1
RPS6KB1 = conditions: read-out: apparent Kd; compound concentrations: 100 nM and 1000 nM (sheet 'Samples'), CATDS: 4.3958496024185799E-2; n = 1
CSNK1A1 = conditions: read-out: apparent Kd, compound concentrations: 100 nM and 1000 nM (sheet 'Samples'), n = 1
CSNK1D = conditions: read-out: apparent Kd, compound concentrations: 100 nM and 1000 nM (sheet 'Samples'), n = 1
CSNK1E = conditions: read-out: apparent Kd, compound concentrations: 100 nM and 1000 nM (sheet 'Samples'), n = 1
MAPK10 = conditions: read-out: apparent Kd; compound concentrations: 100 nM and 1000 nM (sheet 'Samples'), CATDS: 9.1300875893450595E-2; n = 1
MAPK11 = conditions: read-out: apparent Kd; compound concentrations: 100 nM and 1000 nM (sheet 'Samples'), CATDS: 7.8830615244885299E-2; n = 1
MAPK14 = conditions: read-out: apparent Kd, compound concentrations: 100 nM and 1000 nM (sheet 'Samples'), n = 1
MAPK8 = conditions: read-out: apparent Kd; compound concentrations: 100 nM and 1000 nM (sheet 'Samples'), CATDS: 4.9540433468536101E-2; n = 1
MAPK9 = conditions: read-out: apparent Kd; compound concentrations: 100 nM and 1000 nM (sheet 'Samples'), CATDS: 8.0964581891509499E-2; n = 1
NLK = conditions: read-out: apparent Kd; compound concentrations: 100 nM and 1000 nM (sheet 'Samples'), CATDS: 7.7822094948188494E-2; n = 1
RIPK2 = conditions: read-out: apparent Kd; compound concentrations: 100 nM and 1000 nM (sheet 'Samples'), CATDS: 6.8515245953885195E-2; n = 1
RIPK3 = conditions: read-out: apparent Kd; compound concentrations: 100 nM and 1000 nM (sheet 'Samples'), CATDS: 4.8358331607940903E-2; n = 1
MAPKAPK2 = conditions: read-out: apparent Kd; compound concentrations: 100 nM and 1000 nM (sheet 'Samples'), CATDS: 0.19368451795267799; n = 1
MERTK = conditions: read-out: apparent Kd; compound concentrations: 100 nM and 1000 nM (sheet 'Samples'), CATDS: 0.12955803655980599; n = 1
PIK3CD = conditions: read-out: apparent Kd; compound concentrations: 100 nM and 1000 nM (sheet 'Samples'), CATDS: 0.42646415805735; n = 1
FLT3 = conditions: read-out: apparent Kd; compound concentrations: 100 nM and 1000 nM (sheet 'Samples'), CATDS: 0.137141810176551; n = 1
MAP2K1 = conditions: read-out: apparent Kd; compound concentrations: 100 nM and 1000 nM (sheet 'Samples'), CATDS: 0.12402883868582899; n = 1
MAP3K12 = conditions: read-out: apparent Kd; compound concentrations: 100 nM and 1000 nM (sheet 'Samples'), CATDS: 0.14214405219183901; n = 1
PIK3C2A = conditions: read-out: apparent Kd; compound concentrations: 100 nM and 1000 nM (sheet 'Samples'), CATDS: 0.1177028048525; n = 1
PLK1 = conditions: read-out: apparent Kd; compound concentrations: 100 nM and 1000 nM (sheet 'Samples'), CATDS: 0.134584248305568; n = 1

CNCCCn1cc(C2=C(c3cn(C)c4ccccc34)C(=O)NC2=O)c2ccccc21.Cl [RO0318044-001]
potency estimated from few doses (COX5A): 0.925 µM | potency estimated from few doses (DCTPP1): 1.15 µM | potency estimated from few doses (DJA1): 1.33 µM | potency estimated from few doses (GSK3A): 0.114 µM | potency estimated from few doses (GSK3B): 0.263 µM | potency estimated from few doses (ICK): 0.61 µM | potency estimated from few doses (IRAK4): 1.75 µM | potency estimated from few doses (NQO2): 1.33 µM | potency estimated from few doses (PDXK): 1.27 µM | potency estimated from few doses (PKM): 1.55 µM | potency estimated from few doses (PRKCA): 0.0678 µM | potency estimated from few doses (PRKCB): 0.154 µM | potency estimated from few doses (PRKCD): 0.083 µM | potency estimated from few doses (PRKCQ): 0.703 µM | potency estimated from few doses (RPS6KA3): 1.61 µM | potency estimated from few doses (RPS6KA6): 0.0582 µM | potency estimated from few doses (RPS6KB1): 1.35 µM

CN1CCC(n2cnc(-c3ccc(F)cc3)c2-c2ccnc(Nc3ccccc3)n2)CC1 [SB-236687]
potency estimated from few doses (CSNK1A1; CATDS: 5.98984637657098E-2): 0.341 µM | potency estimated from few doses (CSNK1D; CATDS: 0.13245154437339501): 0.0303 µM | potency estimated from few doses (CSNK1E; CATDS: 9.7404692081277694E-2): 0.0662 µM | potency estimated from few doses (MAPK10): 0.079 µM | potency estimated from few doses (MAPK11): 0.122 µM | potency estimated from few doses (MAPK14; CATDS: 0.23867511815935299): 0.00698 µM | potency estimated from few doses (MAPK8): 1.08 µM | potency estimated from few doses (MAPK9): 0.112 µM | potency estimated from few doses (NLK): 0.127 µM | potency estimated from few doses (RIPK2): 0.196 µM | potency estimated from few doses (RIPK3): 1.33 µM

COc1nccc(-c2c(-c3ccc(F)cc3)ncn2CCCN2CCOCC2)n1 [SB-282852]
potency estimated from few doses (CSNK1D; CATDS: 0.15826837082796799): 0.746 µM | potency estimated from few doses (CSNK1E; CATDS: 0.12159851027947199): 1.58 µM | potency estimated from few doses (MAPK14; CATDS: 0.160477931801707): 0.722 µM | potency estimated from few doses (MAPKAPK2): 0.478 µM | potency estimated from few doses (MERTK): 1.28 µM | potency estimated from few doses (PIK3CD): 0.128 µM

CC(C)(C)n1cnc2c(N)ncnc21 [SKF-97359]
potency estimated from few doses (CSNK1A1; CATDS: 0.118789019342549): 1.87 µM | potency estimated from few doses (CSNK1D; CATDS: 0.12511674231417799): 1.68 µM | potency estimated from few doses (CSNK1E; CATDS: 0.10783492256042899): 2.33 µM | potency estimated from few doses (FLT3): 1.41 µM | potency estimated from few doses (MAP2K1): 1.71 µM | potency estimated from few doses (MAP3K12): 1.32 µM | potency estimated from few doses (PIK3C2A): 1.91 µM | potency estimated from few doses (PLK1): 1.46 µM
